Each structure is given as a SMILES string. Inconclusive results are not listed. Entries that show only a call come without a potency. Active and inactive are the calls of the source. Calls follow the shape of the dose curve; as a rule, active = well fitted cell-killing curve with a large enough effect; inconclusive = small, poorly fitted or top-dose-only effect, or effect the other way; inactive = no such curve, though single readings can be large or run the other way.
Potency is read from the fitted curve at half-maximal effect.

This assay in a line: Quantitative High-Throughput drug screen in 47 multiple myeloma cell lines against the NCATS MIPE library collection: OPM2_DSMZ cell viability assay (AID 1919872). Also: nearly all actives have a fitted effect of over 30% in size. As to conditions: OPM2 myeloma viability, CellTiter-Glo ATP luminescence, 48 h; series mostly up to 45.8 µM. An excerpt:
PI: Beverly A. Mock Ph.D.
Laboratory of Cancer Biology and Genetics,
Center for Cancer Research, National Cancer Institute,
National Institute of Health, Bethesda, Maryland
Drug resistance and disease progression are common in multiple myeloma (MM) patients, underscoring the need for new therapeutic combinations. […] We hypothesized that effective combinations would reduce MYC expression and enhance p16 activity. […] These preclinical data identify potentially useful drug combinations for evaluation in drug-resistant MM and reveal potential mechanisms of combined drug sensitivity.
Described herein is the primary MIPE qHTS used to cherrypick compounds. Validated compounds were then further tested for potential synergistic activiy.
[1] Peat TJ, Gaikwad SM, Dubois W, Gyabaah-Kessie N, Zhang S, Gorjifard S, Phyo Z, Andres M, Hughitt VK, Simpson RM, Miller MA, Girvin AT, Taylor A, Williams D, D'Antonio N, Zhang Y, Rajagopalan A, Flietner E, Wilson K, Zhang X, Shinn P, Klumpp-Thomas C, McKnight C, Itkin Z, Chen L, Kazandijian D, Zhang J, Michalowski AM, Simmons JK, Keats J, Thomas CJ, Mock BA. Drug combinations identified by high-throughput screening promote cell cycle transition and upregulate Smad pathways in myeloma. Cancer Lett. 2023 Aug 1;568:216284. doi: 10.1016/j.canlet.2023.216284. Epub 2023 Jun 24. PMID: 37356470; PMCID: PMC10408729.
SEQUENCE No. (e.g., 1, 2, 3, etc.); […] (e.g., Cells, Incubation, Reagent, etc.); VALUE and DESCRIPTION.
1; Cells; 5 uL; white, solid bottom 1536-well Greiner assay plate.
2; Compounds; 23 nL; Kalypsis pin tool (Wako USA) equipped with a 1536-well pin head to transfer to the assay plates.
3; Incubation; 48 hours; 37C incubation.
4; Reagent;5uL; CellTiter Glo (Promega).
5; Detector; 425V; Luminescence; Viewlux PerkinElmer.
NOTES (numbers refer to Sequence numbers above)
1. The cell-based screening methods employed in this study were like those previously published. Briefly, the corresponding myeloma cell lines were screened in 1,536-well plates with 500 cells, 5-uL per well for inhibition of cell viability (assessed by measuring ATP levels with CellTiterGlo).
2. NCATS MIPE 4.0 library of approved and investigational drugs were added using the Kalypsis pin tool. Wells treated with DMSO only for 100% viability and media only wells for 0% viability were used as controls.
3. The assay plates were covered and incubated for 48 hours in a 37C, 5% CO2 incubator with controlled humidity.
4. After 48 hours, CellTilter-GloTM luminescent substrate mix (Promega) reagent was added to the assay plate and plates we incubated for 5 min at room temperature.
5. Signal was measured as median relative luminescence units on a ViewLux (PerkinElmer) multiplate reader.
[1] Heske CM, Davis MI, Baumgart JT, Wilson K, Gormally MV, Chen L, Zhang X, Ceribelli M, Duveau DY, Guha R, Ferrer M, Arnaldez FI, Ji J, Tran HL, Zhang Y, Mendoza A, Helman LJ, Thomas CJ. Matrix Screen Identifies Synergistic Combination of PARP Inhibitors and Nicotinamide Phosphoribosyltransferase (NAMPT) Inhibitors in Ewing Sarcoma. Clin Cancer Res. 2017 Dec 1;23(23):7301-7311. doi: 10.1158/1078-0432.CCR-17-1121. Epub 2017 Sep 12. PMID: 28899971; PMCID: PMC6636827.
On the technique in general: In ATP-based viability assays light output follows the ATP content of the culture.
Regarding `NC(=O)c1ncn([C@@H]2O[C@H](CO)[C@@H](O)[C@@H]2O)c1O`, the Potency entry is “inactive”.

For `CC(=O)NCC(=O)N1[C@H]2CC[C@H]1c1cc(Nc3ncc(C(F)(F)F)c(NC4CCC4)n3)ccc12`, the Potency was 1.48 µM (active). Then `C#CCC(Cc1cnc2nc(N)nc(N)c2n1)c1ccc(C(=O)N[C@@H](CCC(=O)O)C(=O)O)cc1` (stereo not given in full), with 0.0332 µM (active). Then `C[C@H](NC(=O)[C@@H](O)c1cc(F)cc(F)c1)C(=O)N[C@@H]1C(=O)N(C)c2ccccc2-c2ccccc21`, with “inactive”; and `C=C[C@@H]1CN2CCC1C[C@H]2[C@H](O)c1ccnc2ccc(OC)cc12` (stereo not given in full), with “inactive”; and `C[C@H]1COc2c(N3CCN(C)CC3)c(F)cc3c(=O)c(C(=O)O)cn1c23`, with “inactive”. Then `C[C@H](CCC(=O)O)[C@H]1CC[C@H]2[C@@H]3[C@H](O)C[C@@H]4C[C@H](O)CC[C@]4(C)[C@@H]3CC[C@]12C`, with “inactive”; and `c1coc(CNc2ncnc3nc[nH]c23)c1`, with “inactive”; and `O=C(CN1C(=O)C2(CCCC2)NC[C@H]1c1cc(F)cc(F)c1)Nc1ccc2c(c1)C[C@@]1(C2)C(=O)Nc2ncccc21`, with “inactive”. `OCC(O)C(O)C(O)CO` (stereo not given): the Potency result is “inactive”.

Regarding `Cc1ccc(O)c(C(CCN(C(C)C)C(C)C)c2ccccc2)c1` (stereo not given), the Potency result is “inactive”. Then `COC(=O)C1C2CC3c4[nH]c5cc(OC)ccc5c4CCN3CC2CC(OC(=O)c2cc(OC)c(OC)c(OC)c2)C1OC` (stereo not given), with “inactive”; and `COc1ccc(C=Cc2cc(OC)c(OC)c(OC)c2)cc1NC(=O)[C@H](N)CO`, with 0.0083 µM (active); and `Cc1cc(Nc2ncc3c(n2)N(C)C(=O)N(c2cc(NC(=O)c4cccc(C(F)(F)F)c4)ccc2C)C3)n(C)n1`, with 0.743 µM (active). For the compound `c1ccc2c(Oc3nc(Nc4ccc(N5CCOCC5)cc4)c4ncn(C5CCCCC5)c4n3)cccc2c1`, the Potency result was “inactive”. Then `CCOC(=O)N1CCN([N+]([O-])=NOc2ccc([N+](=O)[O-])cc2[N+](=O)[O-])CC1`, with 1.05 µM (active); and `O=C(C=CC=Cc1ccc2c(c1)OCO2)N1CCCCC1`, with “inactive”. On to `O=[N+]([O-])c1cn2c(n1)OC[C@@H](OCc1ccc(OC(F)(F)F)cc1)C2`, for which the Potency result was “inactive”. Then `NS(=O)(=O)OC[C@@H]1C[C@@H](n2ccc3c(N[C@H]4CCc5ccccc54)ncnc32)C[C@H]1O`, with “inactive”; and `CCNC(=O)Nc1ccc(-c2nc3c(c(N4CCOC[C@H]4C)n2)CCN(C2COC2)C3)cc1`, with 1.66 µM (active).

On to `CC1(C)[C@H](O[C@H]2O[C@H](C(=O)O)[C@@H](O)[C@H](O)[C@H]2O[C@@H]2O[C@H](C(=O)O)[C@@H](O)[C@H](O)[C@H]2O)CC[C@@]2(C)[C@H]1CC[C@]1(C)[C@H]2C(=O)C=C2[C@H]3C[C@@](C)(C(=O)O)CC[C@]3(C)CC[C@]21C`, for which the Potency entry is “inactive”. Regarding `OC[C@@H](O)[C@@H](O)[C@H](O)[C@@H](O)CO`, the Potency result was “inactive”. Then `CC[C@@]1([C@@H]2O[C@@H]([C@H]3O[C@@](O)(CO)[C@H](C)C[C@H]3C)C[C@H]2C)CC[C@H]([C@]2(C)CC[C@]3(C[C@H](O)[C@@H](C)[C@@H]([C@@H](C)[C@@H](OC)[C@H](C)C(=O)O)O3)O2)O1`, with 0.144 µM (active). Regarding `C[N+](C)([O-])CCNc1ccc(NCC[N+](C)(C)[O-])c2c1C(=O)c1c(O)ccc(O)c1C2=O`, the Potency entry was “inactive”. Then `CCN(CC)Cc1ccc2cc(COC(=O)Nc3ccc(C(=O)NO)cc3)ccc2c1`, with 0.833 µM (active).

In the case of `O=C(Nc1cccc(Nc2ncc(Br)c(NCCc3cnc[nH]3)n2)c1)N1CCCC1`, the Potency was 4.18 µM (active). Then `CN(C)c1ccc(C(=O)NCCCCCCC(=O)NO)cc1`, with 0.935 µM (active); and `Cn1cc(-c2cnn3c(N)c(Br)c([C@H]4CCCNC4)nc23)cn1`, with 14.8 µM (active).

In the case of `CCS(=O)(=O)Nc1ccc2[nH]c(O)c(C(=Nc3ccc(CN4CCCCC4)cc3)c3ccccc3)c2c1`, the Potency was 0.833 µM (active). Turning to `Cc1cc(-c2nnc3n2CCCCC3)c(C)n1-c1ccccc1`, the Potency result was “inactive”. Under `Nc1nc(=O)n([C@H]2C[C@H](O)[C@@H](CO)O2)cc1F` stands “inactive”; under `O=C(O)C(=O)Nc1cccc(C2=NN=N[N]2)c1`, “inactive”.

For the compound `CCOC(=O)C1=C(C)NC(=S)NC1c1cccc(O)c1` (stereo not given), the Potency is 0.105 µM (active).

For the compound `O=C(CCCCCCC(=O)Nc1cccnc1)NO`, the Potency was 8.33 µM (active).

`C[N+]1(C)[C@@H]2C[C@@H](OC(=O)C(O)(c3cccs3)c3cccs3)C[C@H]1[C@@H]1O[C@@H]12`: the Potency result is “inactive”.

For `COc1cccc2c1C(=O)c1c(O)c3c(c(O)c1C2=O)C[C@@](O)(C(=O)CO)C[C@@H]3O[C@H]1C[C@H](N)[C@@H](O)[C@H](C)O1`, the Potency is 2.09 µM (active). For the compound `Nc1ccn(C2CO[C@H](CO)O2)c(=O)n1` (stereo not given in full), the Potency entry is “inactive”. For the compound `CC[C@H]1OC(=O)[C@H](C)[C@@H](O[C@H]2C[C@@](C)(OC)[C@@H](O)[C@H](C)O2)[C@H](C)[C@@H](O[C@@H]2O[C@H](C)C[C@H](N(C)C)[C@@H]2O)[C@](C)(OC)C[C@@H](C)C(=O)[C@H](C)[C@@H](O)[C@]1(C)O`, the Potency result is “inactive”. Then `NC(=O)Nc1cc(-c2ccc(CN3CCOCC3)cc2)sc1C(N)=O`, with 14.8 µM (active); and `CCOC(=O)[C@@H](N)Cc1ccc(-c2cc(O[C@H](c3ccc(Cl)cc3-n3ccc(C)n3)C(F)(F)F)nc(N)n2)cc1`, with 18.7 µM (active).

Values taken from PubChem BioAssay (NCATS).
